{"source": "PubChem BioAssay AID932", "about": "(The Scripps Research Institute Molecular Screening Center, 2007)", "note": "The whole screen tested about 200,000 compounds, of which about 5,100 (2.5%) were called active. This is one part of a sample in which actives are shown more often than they occur.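 How the source made its calls: active means activation above the screen-wide mean activation plus 3 SD (cut at about 130% in these data); inactive means the rest.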", "data": [{"experiment": "STAT1 signaling activators, primary screen, cell-based, HTS, luciferase reporter (AID 932);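 further: raw ratio to IFN-gamma control signal so 100% means no change and 0% no light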", "settings": "NIH 3T3 STAT1-luciferase reporter, IFN-gamma, luminescence; at 5.5 µM; active compounds read high; 100% = IFN-gamma alone, no compound", "values": [{"smiles": "CCN(CC)N=Nc1cccc(NC(C)=O)c1", "activation (% of control)": "88.6% (inactive)"}, {"smiles": "CCN1CC(CN(C)Cc2nc(-c3ccc(Cl)cc3)no2)CC1=O", "note": "(configuration not stated)", "activation (% of control)": "96.3% (inactive)"}, {"smiles": "O=C(NCCc1ccccc1)c1ccc(NC2=NC3CS(=O)(=O)CC3S2)cc1", "note": "(configuration not stated)", "activation (% of control)": "102% (inactive)"}, {"smiles": "COc1cccc2sc(Nc3nc(C)c(C(C)=O)s3)nc12", "activation (% of control)": "112% (inactive)"}, {"smiles": "c1cnc(Nc2nc(-c3ccc4ccccc4c3)cs2)nc1", "activation (% of control)": "164% (active)"}, {"smiles": "COc1ccc2nc(Nc3nc4ccc(NC(C)=O)cc4s3)sc2c1", "activation (% of control)": "109% (inactive)"}, {"smiles": "O=C(NC(CC(=O)N1CCN(c2ccccc2)CC1)c1ccccc1)c1ccccc1Cl", "note": "(configuration not stated)", "activation (% of control)": "95% (inactive)"}, {"smiles": "CCOc1ccc(NC(=O)NNC(=O)c2ccc(Cl)cc2Cl)cc1", "activation (% of control)": "97.2% (inactive)"}, {"smiles": "O=C(NCCc1ccccc1)c1ccc(OCCOc2ccccc2)cc1", "activation (% of control)": "109% (inactive)"}, {"smiles": "COc1ccc(-c2csc(Nc3ccc(O)cc3)n2)cc1", "activation (% of control)": "110% (inactive)"}, {"smiles": "Cc1ccccc1-c1nc(C#N)c(NCc2ccco2)o1", "activation (% of control)": "98.1% (inactive)"}, {"smiles": "O=C(CCn1c(SCC(=O)c2ccccc2)nc2ccccc2c1=O)NCc1ccc(F)cc1", "activation (% of control)": "94.6% (inactive)"}, {"smiles": "Cc1ccc2nc(SCc3cn4c(C)cc(C)nc4n3)[nH]c2c1", "activation (% of control)": "96.4% (inactive)"}, {"smiles": "O=C(/C=C/c1ccc(Cl)cc1)Nc1ccc(S(=O)(=O)Nc2ncccn2)cc1", "activation (% of control)": "107% (inactive)"}, {"smiles": "Cc1ccc(C(=O)Nc2ccc(C)c(S(=O)(=O)N(C)C)c2)s1", "activation (% of control)": "141% (active)"}, {"smiles": "CC(=O)Nc1cccc(-c2cnc3ccccc3n2)c1", "activation (% of control)": "159% (active)"}, {"smiles": "CCCCOC(=O)c1[nH]c(C)c(C(=O)OC)c1C", "activation (% of control)": "134% (active)"}, {"smiles": "Cc1nn(-c2ccccc2)c2c1C(c1cccc([N+](=O)[O-])c1)N(c1ccccc1)C(=O)N2", "note": "(configuration not stated)", "activation (% of control)": "97.4% (inactive)"}, {"smiles": "CCN1CCC2(CC1)N=C(c1ccc(F)cc1)C(=S)N2C(=O)c1ccc(C)cc1", "activation (% of control)": "111% (inactive)"}, {"smiles": "CCOn1c(=O)c(=O)n(O)c2ccccc21", "activation (% of control)": "95.6% (inactive)"}, {"smiles": "CSCC(NS(=O)(=O)c1ccc(C)cc1)C(=O)O", "note": "(configuration not stated)", "activation (% of control)": "105% (inactive)"}, {"smiles": "[O-][n+]1onc2c1CCc1[nH]c(-c3ccccc3)nc1-2", "activation (% of control)": "101% (inactive)"}, {"smiles": "Cc1ccc(NC(=O)c2ccc(S(=O)(=O)NCC3CCCO3)cc2)cc1C", "note": "(configuration not stated)", "activation (% of control)": "103% (inactive)"}, {"smiles": "CC(=O)c1sc(NC(=O)C2=NN(c3ccccc3)C(=O)CC2)nc1C", "activation (% of control)": "98.2% (inactive)"}, {"smiles": "Cc1nn2c3cc(N4CCOCC4)ccc3nc2c2ccccc12", "activation (% of control)": "134% (active)"}, {"smiles": "O=C(CSc1nc2ccccc2[nH]1)c1cccs1", "activation (% of control)": "136% (active)"}, {"smiles": "O=C(c1cnn(-c2ccc(Cl)cc2)c1)c1ccccc1O", "activation (% of control)": "137% (active)"}, {"smiles": "Cc1ccnc(NC(=O)c2ccc(Cl)c([N+](=O)[O-])c2)c1", "activation (% of control)": "95.8% (inactive)"}, {"smiles": "O=C(CSc1nnc(C2CC2)n1Cc1ccccc1)Nc1cccnc1Cl", "activation (% of control)": "96.9% (inactive)"}, {"smiles": "O=C(/C=C\\NCC(=O)c1ccccc1)c1ccccc1", "activation (% of control)": "104% (inactive)"}, {"smiles": "OCC1(CCc2ccccc2)CCN(Cc2ccc3nsnc3c2)CC1", "activation (% of control)": "100% (inactive)"}, {"smiles": "CCN(CC)S(=O)(=O)c1ccc(NC(=O)c2cccnc2Cl)c(NC(=O)c2cccnc2Cl)c1", "activation (% of control)": "88.7% (inactive)"}, {"smiles": "COc1ccc2oc(=O)c(C(=O)N3CCCc4ccccc43)cc2c1", "activation (% of control)": "97.1% (inactive)"}, {"smiles": "O=C(CC12CC3CC(CC(C3)C1)C2)NCc1ccco1", "activation (% of control)": "97.2% (inactive)"}, {"smiles": "CCN(CC)S(=O)(=O)c1ccc(OC(C)C)c(N)c1", "activation (% of control)": "98.6% (inactive)"}, {"smiles": "Cc1cccc(C(=O)c2cccc(C)c2)c1", "activation (% of control)": "103% (inactive)"}, {"smiles": "COc1ccc2c(c1)CC[C@@H]1[C@@H]2CC[C@]2(C)C(=O)CC[C@@H]12", "activation (% of control)": "106% (inactive)"}, {"smiles": "CC(C)COC(=O)c1ccc(NC(=O)C2C3C=CC(C3)C2C(=O)O)cc1", "note": "(configuration not stated)", "activation (% of control)": "138% (active)"}, {"smiles": "Cc1cc(C)n2nc(C(=O)N3CCN(Cc4ccc5c(c4)OCO5)CC3)nc2n1", "activation (% of control)": "108% (inactive)"}, {"smiles": "CCNC(=O)c1ccc(OCC(=O)Nc2ccc(F)cc2)c(OC)c1", "activation (% of control)": "105% (inactive)"}, {"smiles": "Cc1ccc(-c2csc(NC(=O)Cc3cccs3)n2)cc1C", "activation (% of control)": "111% (inactive)"}, {"smiles": "Cn1c(=O)c2c(ncn2CC(=O)N/N=C/c2cn[nH]c2-c2ccc(F)cc2)n(C)c1=O", "activation (% of control)": "109% (inactive)"}, {"smiles": "COc1ccccc1NC(=O)C1=C(C)NC(=O)NC1c1ccc(C)s1", "note": "(configuration not stated)", "activation (% of control)": "99.8% (inactive)"}, {"smiles": "Cc1nnc(NC(=O)/C=C/c2ccco2)s1", "activation (% of control)": "105% (inactive)"}, {"smiles": "Cc1ccsc1C(=O)N/N=C/c1ccc([N+](=O)[O-])cc1", "activation (% of control)": "146% (active)"}, {"smiles": "CCOC(=O)/C(C#N)=C/c1ccc(N2CCN(Cc3ccccc3)CC2)cc1", "activation (% of control)": "107% (inactive)"}, {"smiles": "CCOc1ccc2cc(C#N)c(SCC(=O)OC)nc2c1", "activation (% of control)": "150% (active)"}, {"smiles": "COc1cc(-c2nc(-c3ccncc3)no2)cc(OC)c1OC", "activation (% of control)": "97.3% (inactive)"}, {"smiles": "CCOC(=O)c1ccc2c(c1)nc(C)n2CC", "activation (% of control)": "130% (active)"}, {"smiles": "O=C(Nc1ccn(Cc2ccccc2)n1)c1cccc(F)c1", "activation (% of control)": "131% (active)"}, {"smiles": "COc1ccc(Nc2nc(Cl)nc(NCc3ccco3)n2)cc1", "activation (% of control)": "104% (inactive)"}, {"smiles": "O=C(Cc1nn[nH]n1)NCCC1=CCCCC1", "activation (% of control)": "94.3% (inactive)"}, {"smiles": "Cc1ccc(NC(=O)c2oc3ccccc3c2C)c([N+](=O)[O-])c1", "activation (% of control)": "100% (inactive)"}, {"smiles": "CC(=O)c1sc(NC(=O)c2cccc3ccccc23)nc1C", "activation (% of control)": "114% (inactive)"}, {"smiles": "COc1ccc(C(=O)NCc2nnc(SCCOc3ccccc3)n2C)cc1", "activation (% of control)": "102% (inactive)"}, {"smiles": "CCc1nnc(NC(=O)c2cccs2)s1", "activation (% of control)": "134% (active)"}, {"smiles": "CCOC(=O)CCNC(=O)N1CCCC(C(=O)c2ccccc2SC)C1", "note": "(configuration not stated)", "activation (% of control)": "92.5% (inactive)"}, {"smiles": "O=C(COC(=O)c1ccccc1C(=O)c1ccccc1)c1ccco1", "activation (% of control)": "103% (inactive)"}, {"smiles": "Cc1nccc(-c2ccc(-n3c(C)ccc3C)cc2)n1", "activation (% of control)": "101% (inactive)"}, {"smiles": "COc1ccc(CNC(=O)CN2CCC(n3nnc4cc(F)ccc43)CC2)cc1", "activation (% of control)": "88.1% (inactive)"}, {"smiles": "CCOC(=O)c1ccc(NC(=O)c2cc(=O)[nH]c3ccccc23)cc1", "activation (% of control)": "102% (inactive)"}, {"smiles": "O=C(CC1CCCCC1)NCc1ccco1", "activation (% of control)": "108% (inactive)"}, {"smiles": "CCOc1ccc2nc(Nc3nc4ccc(NC(C)=O)cc4s3)sc2c1", "activation (% of control)": "106% (inactive)"}, {"smiles": "Cc1ccnc(NC(=O)c2ccco2)n1", "activation (% of control)": "101% (inactive)"}, {"smiles": "NC(=S)N/N=C/c1ccc([N+](=O)[O-])cc1", "activation (% of control)": "121% (inactive)"}, {"smiles": "O=C(Nc1ccccc1)c1ccc2c(c1)OCO2", "activation (% of control)": "110% (inactive)"}, {"smiles": "COc1ccc(NC(=O)Nc2ccc3nc(C)c(C)nc3c2)cc1", "activation (% of control)": "103% (inactive)"}]}]}
